{
  "source": "PubChem BioAssay (NCI)",
  "note": "The panel holds about 79,000 compounds, 15% with a hit somewhere; the sample as a whole holds those more often. The source made the active and inactive calls. Cut-off read from the data, not from the text of the source: active = growth inhibition above about 70%; inactive = the rest.",
  "data": [
    {"experiment": "NCI Yeast Anticancer Drug Screen. Data for the sgs1 mgt1 strain (AID 161);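 note: 0% = growth of cultures given vehicle only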", "settings": "S. cerevisiae sgs1 mgt1 strain, at 50.0 µM, stronger effect = higher value", "description": "Growth inhibition of yeast strains with defined genetic alterations is measured as a screen for potential anti-cancer activity. Selected strains with alterations in DNA damage repair or cell cycle control were exposed to compounds and growth inhibition was measured relative to vehicle treated controls. The strain used in this assay is sgs1 mgt1", "values": [
      {"smiles": "CCCCCC/C=C\\CCCCCCCCCc1cc(O)cc(OC)c1O", "growth inhibition": "-5.65% (inactive)"},
      {"smiles": "CC(C)c1ccccc1NC(=O)N1CCC(C(C)C)CC1", "growth inhibition": "-29.8% (inactive)"},
      {"smiles": "Cc1cc(Cl)cc(Cc2cc(Cl)cc(C)c2O)c1O", "growth inhibition": "55% (inactive)"},
      {"smiles": "NC(=O)N1CCOCC1", "growth inhibition": "-12.9% (inactive)"},
      {"smiles": "CC12CCC3c4ccc(O)cc4CCC3C1CCC2=O", "note": "(stereo not given)", "growth inhibition": "14.7% (inactive)"},
      {"smiles": "Cc1c(-c2ccc(C3CCCCC3)cc2)nc2ccc(F)cc2c1C(=O)O", "growth inhibition": "12.3% (inactive)"},
      {"smiles": "Cc1cccc(-[n+]2noc(N)n2)c1", "growth inhibition": "2.25% (inactive)"},
      {"smiles": "O=C(O)c1cc(I)ccc1O", "growth inhibition": "-1.25% (inactive)"},
      {"smiles": "CSCC[C@@H]1C(=O)N(C)[C@H](C(C)(C)C)N1C(=O)c1ccccc1", "growth inhibition": "-7.05% (inactive)"},
      {"smiles": "O=S(=O)(O)c1cccnc1", "growth inhibition": "10.7% (inactive)"},
      {"smiles": "O=C(O)C1CCCN1C(=O)OCc1ccccc1", "note": "(stereo not given)", "growth inhibition": "-17.9% (inactive)"},
      {"smiles": "CN(C)CCOC(=O)Nc1ccc(Cc2ccc(NC(=O)OCCN(C)C)cc2)cc1", "growth inhibition": "-1.75% (inactive)"},
      {"smiles": "O=S(=O)(O)c1cccc2cccnc12", "growth inhibition": "7% (inactive)"},
      {"smiles": "CCOC(C=O)OCC", "growth inhibition": "4.35% (inactive)"},
      {"smiles": "CC(=O)C1C(=O)C(=O)N(c2ccc(Cl)c(Cl)c2)C1=O", "note": "(stereo not given)", "growth inhibition": "-2.35% (inactive)"},
      {"smiles": "CC(c1ccccc1)N1C(=O)CSC1=S", "note": "(stereo not given)", "growth inhibition": "22.8% (inactive)"},
      {"smiles": "Nc1ccccc1SC1CC(=O)N(c2ccc(Cl)c(Cl)c2)C1=O", "note": "(stereo not given)", "growth inhibition": "4.7% (inactive)"},
      {"smiles": "CCCCCCCCCCCCCCCCCCSC(=N)N", "growth inhibition": "-9.1% (inactive)"},
      {"smiles": "COc1nc2ccccc2s1", "growth inhibition": "13.1% (inactive)"},
      {"smiles": "CC(=O)c1cccc(O)c1", "growth inhibition": "6.65% (inactive)"},
      {"smiles": "CCc1ccccc1C(=O)N(CC)CC", "growth inhibition": "16.6% (inactive)"},
      {"smiles": "CCOC(=O)c1cc(C)[nH]c(=O)c1C#N", "growth inhibition": "-5.1% (inactive)"},
      {"smiles": "C=CCC(OC(C)=O)c1ccc(OC)c(OC)c1", "note": "(stereo not given)", "growth inhibition": "14.7% (inactive)"},
      {"smiles": "O=C(Nc1c(Cl)cc(Cl)cc1Cl)ON=C1CCCCC1", "growth inhibition": "11.1% (inactive)"},
      {"smiles": "O=C(N/N=C\\c1ccc(Cl)cc1Cl)c1ccncc1", "growth inhibition": "5.15% (inactive)"},
      {"smiles": "Nc1cccc2cccc(O)c12", "growth inhibition": "-17.5% (inactive)"},
      {"smiles": "NC(CO)(CO)c1ccccc1", "growth inhibition": "10.5% (inactive)"},
      {"smiles": "Cc1cccc(C)c1NC(=S)/N=C\\c1c(O)[nH]c(=O)[nH]c1=O", "growth inhibition": "-32.3% (inactive)"},
      {"smiles": "CCC(=O)C1C(=O)c2ccccc2C1=O", "growth inhibition": "-17.5% (inactive)"},
      {"smiles": "CCN(C(=O)Nc1ccccc1Cl)c1ccccc1", "growth inhibition": "8.8% (inactive)"},
      {"smiles": "CC(=O)c1cccs1", "growth inhibition": "15.1% (inactive)"},
      {"smiles": "CCNc1ncnc2[nH]ncc12", "growth inhibition": "-5.6% (inactive)"},
      {"smiles": "CCCOCc1cn[nH]n1", "growth inhibition": "8.3% (inactive)"},
      {"smiles": "CCCC(=O)c1cccs1", "growth inhibition": "10.8% (inactive)"},
      {"smiles": "C/C(Cc1ccccc1)=N\\O", "growth inhibition": "-20.6% (inactive)"},
      {"smiles": "CN(C)c1ncnc2c1cnn2C", "growth inhibition": "9.3% (inactive)"},
      {"smiles": "Nc1cc(N)ncn1", "growth inhibition": "3.6% (inactive)"},
      {"smiles": "O=S(=O)(O)C(C(I)I)S(=O)(=O)O", "growth inhibition": "-3.35% (inactive)"},
      {"smiles": "CC(=O)Nc1ccc(C(=O)c2ccc(S(=O)(=O)Nc3ccccc3)cc2)cc1", "growth inhibition": "5.55% (inactive)"},
      {"smiles": "CN(C)c1ccc(O)c2c1CC1CC3C(N(C)C)C(=O)C(C(N)=O)=C(O)C3(O)C(=O)C1=C2O", "note": "(stereo not given)", "growth inhibition": "68.2% (inactive)"}
    ]}
  ]
}
